Test results from PubChem BioAssay AID2717 (Broad Institute, 2010).
Hit rate of the full screen: of about 300,000 compounds, about 3,200 (1.1%) were called active. The list comes from a sample in which actives are over-represented; it also holds similar structures and randomly drawn compounds. A number with no mark means an inactive call. No stated cut-off is given here; in the data, active means inhibition above about 75%; inconclusive means no clear call, values can overlap the other calls; inactive means below that; tested in HMLE shEcad cells.

Experiment: cancer stem cell viability inhibitors, primary screen, luminescence (AID 2717)
Settings: cancer stem cell-like cells viability, at 7.5 µM, hits give high values
For `C[C@H](CO)N1C[C@H](C)[C@@H](CN(C)S(=O)(=O)c2ccc(F)cc2)Oc2c(NC(=O)Nc3ccccc3)cccc2C1=O`, the inhibition was -11.6%. For `COc1cc(OC)cc(-c2c(C#Cc3ccsc3)c3cc(-c4ccc(OC)cc4F)ccc3n2C)c1`, the inhibition was 0.462%. With `COc1ccc(S(=O)(=O)N(C)C[C@H]2Oc3ccc(NS(=O)(=O)c4cccs4)cc3CC(=O)N([C@H](C)CO)C[C@H]2C)cc1` the inhibition was -7.45%. In the case of `O=C(Cc1ccc(Cl)c(Cl)c1)Nc1ccc(SC(F)F)cc1`, the inhibition is reported as 75.2% (active). For `Cc1ccc(-c2csc(NC3OC(=O)c4ccccc43)n2)cc1` (centres undefined), the inhibition was -24.8%. `O=C1c2cccc3cc(Br)cc(c23)C(=O)N1Nc1ccccc1` gave an inhibition of 6.61%. `CNC(=O)C(=O)N/N=C/c1ccccn1` gave an inhibition of -9.33%. For `OC(CNCC1CCCO1)Cn1c2ccc(Br)cc2c2cc(Br)ccc21` (centres undefined), the inhibition was 116% (active). With `COc1ccc(/C=N/Nc2nc3ccccc3c(=O)[nH]2)cc1` the inhibition was 13%. `O=C(Cc1cccc2ccccc12)NNC(=O)Nc1ccc(Cl)cc1` gave an inhibition of 8.44%. In the case of `CSc1nc2ccc(NC(=O)c3c(F)cccc3F)cc2s1`, the inhibition is reported as 4.73%. With `CCOCc1c(C(=O)N2CCN(Cc3ccc(Br)s3)CC2)oc2ccccc12` the inhibition was -4.05%. `COc1cc(OC)cc(C(=O)NCC(=O)OCC(=O)NC(C)CCc2ccccc2)c1` (centres undefined) gave an inhibition of -13.2%. In the case of `CN(C)c1ccc(/C=C/C(=O)c2ccc(C(C)(C)C)cc2)cc1[N+](=O)[O-]`, the inhibition is reported as 75.4% (active). Molecule `CCCc1cc(=O)[nH]c(SCC(=O)c2cc(C)n(CCC)c2C)n1` has an inhibition of -3.32%. Work on `Fc1ccccc1-c1cc2cc3c(cc2cn1)OCO3` yielded an inhibition of 14.4%. Work on `CN1C(=O)/C(=C/c2ccc(C(=O)NC3CCCC3)cc2)Oc2ccccc21` yielded an inhibition of 2.95%. With `CCOc1ccc(Br)cc1S(=O)(=O)Nc1ccc(S(=O)(=O)Nc2cc(C)on2)cc1` the inhibition was -12.8%. In the case of `O=C1c2ccccc2NC(c2ccc(-c3cccc(Cl)c3)o2)N1O` (centres undefined), the inhibition is reported as 85.5% (active). With `Cc1ccc(C)c(S(=O)(=O)N2CCN(C(=O)Nc3ccccc3)CC2)c1` the inhibition was -18.4%. `CCN(CC)CCCNC(=O)c1cc2c(=O)[nH]c3ccc(C)cc3c2s1` showed an inhibition of -3.35%. With `Cc1cccc(-c2nc(Nc3ccc(O)cc3)c3ccccc3n2)c1` the inhibition was 94% (active). Molecule `CC(=O)Nc1ccc(C(=O)NNC(=O)CCCCC(=O)NNC(=O)c2ccc(NC(C)=O)cc2)cc1` has an inhibition of 0.726%. `O=S(=O)(Nc1ccc(OC(F)(F)F)cc1)c1cccc2nonc12` showed an inhibition of -7.85%. With `Cc1csc(NC(=O)NC2(C(F)(F)F)Oc3ccccc3O2)n1` the inhibition was 36.6%. Work on `Cc1ccc(Nc2c3c(nc4ccccc24)CCC3)cc1` yielded an inhibition of 2.02%. `O=C1C=C(c2ccnc3cc(Cl)ccc23)C[C@@H](c2ccc3c(c2)OCO3)C1` showed an inhibition of 6.37%. With `O=C(NCCc1ccco1)c1ccc(OCc2cn3ccccc3n2)cc1` the inhibition was -8.4%. In the case of `Oc1ccccc1C1=NN(c2ccccc2)C(c2ccccc2)C1` (centres undefined), the inhibition is reported as 84.6% (active). Work on `COc1ccccc1-c1sc2ccccc2c1-c1ccc(Br)nc1` yielded an inhibition of 31.6%. With `Cc1ccc(-c2nc3ccccc3[nH]2)cc1NC(=O)c1sc2ccccc2c1Cl` the inhibition was 6.88%. `COc1ccc(S(=O)(=O)NC(C)C(=O)Nc2cccc([N+](=O)[O-])c2)cc1` (centres undefined) gave an inhibition of -2.67%. Molecule `COc1cc(NS(=O)(=O)c2ccc(N=Cc3c(C)[nH]n(-c4ccccc4)c3=O)cc2)nc(OC)n1` has an inhibition of -7.07%. In the case of `CC(C)CC1(C)NC(=O)N(CC(=O)Nc2ccc3c(c2)OCCO3)C1=O` (centres undefined), the inhibition is reported as -19%. With `Cc1cccc(NC(=O)c2nc(S(=O)(=O)Cc3ccccc3)ncc2Cl)c1` the inhibition was 109% (active). Molecule `CN(CC(=O)Nc1ccc(Cl)cc1)C(=O)c1ccc(COc2ccccc2)cc1` has an inhibition of 22.8%. `CN(C)c1ccc(/C=C/C(=O)c2ccc(O)cc2)cc1[N+](=O)[O-]` gave an inhibition of 26.4%. Work on `CC1(c2ccccc2)NC(=O)N(CC(=O)N2CC(=O)Nc3ccccc32)C1=O` (centres undefined) yielded an inhibition of -24.5%. For `Cc1cccc(N=C2NN=C(c3c[nH]c4ccccc34)CS2)c1`, the inhibition was 80% (active). For `COc1ccc(NC(=O)/C(Cl)=C(/Cl)S(=O)Cc2ccc(C)cc2)cn1` (centres undefined), the inhibition was 112% (active). In the case of `O=C(NNC(=O)c1cccc(S(=O)(=O)Nc2ccc(Cl)cc2)c1)c1ccc(=O)[nH]c1`, the inhibition is reported as -9.6%. Molecule `O=C(CN1CCN(c2ccc(F)cc2)CC1)Nc1ccccc1` has an inhibition of -1.5%. With `Cc1cccc(-c2oc3ccc(-c4ccc5c(c4)OCO5)cc3c2C#Cc2cncn2C)c1` the inhibition was 94.9% (active). In the case of `CN(CC(=O)NC1CCN(Cc2ccccc2)CC1)S(=O)(=O)c1ccc(Cl)s1`, the inhibition is reported as -6.54%. In the case of `CCC(CC)C(=O)N1CCN(c2cccc(C)c2C)CC1`, the inhibition is reported as -11.5%. For `COc1ccc(/C=C(\C#N)c2c[nH]c3ccccc23)cc1`, the inhibition was 102% (active). For `CNC[C@@H]1Oc2c(NS(C)(=O)=O)cccc2C(=O)N([C@@H](C)CO)C[C@H]1C`, the inhibition was -11.8%. `COc1ccc(Nc2ncnc3sc(-c4ccccc4)cc23)c(OC)c1` gave an inhibition of 38.3%. `O=c1[nH]n(-c2ccc([N+](=O)[O-])cc2)c(=O)c2ccccc12` showed an inhibition of -17.2%. With `N#CCCN(C(=O)COC(=O)c1ccc2c(c1)OCCO2)c1ccccc1` the inhibition was -4.1%. `O=C(CSc1nccn1-c1cccc(F)c1)NC1CCCC1` gave an inhibition of -0.605%. `Cc1cc(C)c(S(=O)(=O)N2CCC(C(=O)OCc3c(C)noc3C)CC2)c(C)c1` showed an inhibition of 1.55%. With `Fc1ccc(/C=N/Nc2nc(-c3cccnc3)nc3ccccc23)cc1` the inhibition was 5.78%. For `Cc1nnc(N/N=C/C2CC=CCC2)[nH]c1=O` (centres undefined), the inhibition was 9.52%. For `Cc1nnsc1C(=O)N/N=C/c1ccccc1Cl`, the inhibition was -13.9%. For `CC(=O)c1cccc(OCC(=O)OCC(=O)Nc2cc(S(=O)(=O)N3CCCCC3)ccc2C)c1`, the inhibition was 2.55%. Molecule `COc1ccc(NC(=O)c2cc(-c3ccc(C)cc3)on2)cc1` has an inhibition of 11.2%. In the case of `COc1ccccc1-c1nnc(-c2ccc(F)cc2)o1`, the inhibition is reported as 4.47%. For `COc1ccc2sc(-c3ccc(N(C)C)cc3)c(-c3ccc4cc[nH]c4c3)c2c1`, the inhibition was 83.3% (active).
